# Results taken from PubChem BioAssay (NCATS).
# Active and inactive are the calls of the source. How the calls were made is not given here.
# Settings: Ebola virus entry assay, blue channel fluorescence
Structure (SMILES),AC50,outcome
CO[C@]12C[C@@H](COC(=O)c3cncc(Br)c3)CN(C)[C@@H]1Cc1cn(C)c3cccc2c13,22.4 µM (active),–
CC[C@@]1(O)C(=O)OCc2c1cc1n(c2=O)Cc2c-1nc1ccccc1c2/C=N/OC(C)(C)C,–,inactive
CNCC(=O)c1ccc(O)c(O)c1,–,inactive
C=CCN1CCc2nc(N)sc2CC1,–,inactive
CCOc1cc(OCC)c(C(=O)CCC(=O)O)cc1OCC,–,inactive
Nc1ccccc1C(=O)O,–,inactive
CC(=O)N(CC(O)CO)c1c(I)c(C(=O)NCC(O)CO)c(I)c(C(=O)NCC(O)CO)c1I (centres undefined),–,inactive
COP(=S)(OC)Oc1ccc(SC)c(C)c1,–,inactive
Nc1ncnc2nc[nH]c12,–,inactive
CCCNC(C)C(=O)Nc1ccccc1C (centres undefined),–,inactive
Cc1cc(=O)oc2cc(O[C@@H]3SC[C@@H](O)[C@H](O)[C@H]3O)ccc12,–,inactive
COc1c2c(cc3c1OCO3)CCN(C)C2,–,inactive
O=C(O)CCC(=O)O,–,inactive
COC(=O)c1ccccc1C(=O)c1ccc(OCCN2CCCCC2)cc1,14.1 µM (active),–
O=c1[nH]c(=O)n([C@H]2O[C@H](CO)[C@@H](O)[C@@H]2O)cc1/C=C\Br,–,inactive
CN=C(N)NC(=O)Nc1c(C)cccc1C,–,inactive
O=C(O)Cc1cccc2ccccc12,–,inactive
O=C1CC[C@@H](C(=O)O)N1,–,inactive
O=c1c(-c2ccc(O)cc2)coc2cc(O)cc(O)c12,–,inactive
O=C(Nc1ccc(Cl)c(Cl)c1)C1CC1,–,inactive

Structure (SMILES),AC50,outcome
CCC1(c2ccccc2)C(=O)N(COC)C(=O)N(COC)C1=O,–,inactive
Nc1ncnc2c1ncn2[C@@H]1O[C@H](CO)[C@@H](O)[C@H]1O,–,inactive
Cc1c(NC(=O)c2cccnc2)c(=O)n(-c2ccccc2)n1C,–,inactive
CC1CC(OC(=O)c2ccccc2O)CC(C)(C)C1 (centres undefined),–,inactive
CCCCCCCC/C=C\CCCCCCCC(=O)NCc1ccc(O)c(OC)c1,7.08 µM (active),–
CCOC(=O)O[C@]1(C(=O)OCCl)CC[C@H]2[C@@H]3CCC4=CC(=O)C=C[C@]4(C)[C@H]3[C@@H](O)C[C@@]21C,–,inactive
CC(C)(CO)[C@@H](O)C(=O)NCCCO,–,inactive
COC(=O)[C@@H]1[C@H]2C[C@H]3c4[nH]c5ccccc5c4CCN3C[C@@H]2CC[C@@H]1O,–,inactive
O=C(O)CCCC[C@@H]1SC[C@@H]2NC(=O)N[C@@H]21,–,inactive
NC(=O)c1ccc([N+](=O)[O-])cc1Cl,–,inactive
O=C1C(O)=C(O)C(=O)C(O)=C1O,–,inactive
COc1cc(-c2ccc(=O)[nH]n2)ccc1OC(F)F,–,inactive
NC(=O)c1cc([N+](=O)[O-])cc([N+](=O)[O-])c1,–,inactive
O=C(O)c1cc(=O)[nH]c(=O)[nH]1,–,inactive
CCCOC(=O)c1cncn1C(C)c1ccccc1 (centres undefined),–,inactive
CCN[C@H](C)Cc1cccc(C(F)(F)F)c1,35.5 µM (active),–
CCCCCCCCCCCCCCCCCC(=O)O,–,inactive
CCCCCCCC(=O)[O-].CCCCCCCC(=O)[O-].[Zn+2],–,inactive
CC(=O)CC(c1ccc([N+](=O)[O-])cc1)c1c(O)c2ccccc2oc1=O (centres undefined),–,inactive
